Consider 20 molecules from PubChem BioAssay (NCATS).

Where “and” joins values, the source holds several entries; their conditions need not be identical. Equal values may be shown once. Inconclusive results are not listed. A number with no mark means an inactive call. Calls of active or inactive are those of the source. The call rests on the fitted dose curve; in most records, active means well fitted curve in the direction sought with a large enough effect; inconclusive means small, poorly fitted or top-dose-only effect, or another doubt; inactive means no such curve, though single readings can be large; an effect the other way counts as inactive or inconclusive.

The target of assay [1] is Cellular tumor antigen p53 (Homo sapiens) (UniProt P04637). Description: Primary qHTS for small molecule compounds that upregulate eGFP-tagged delta133p53alpha (in N-terminal) cells. (AID 2060322). Further: nearly all actives have a fitted effect of over 75% in size. Further: potency means the concentration at half of the fitted maximal effect.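 On activation: series mostly up to about 56 µM; 0% = DMSO vehicle and 100% = reference activator.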 As to conditions: NCI-H358 eGFP-delta133p53alpha fluorescence, 24 h; activation: hits give high values. The gist of the method: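 NCI-H358 cells pre-induced 24 h with 10 ng/ml doxycycline to express N-terminal eGFP-delta133p53alpha, then dosed 24 h at 37C without doxycycline; fixed, Hoechst-stained, GFP intensity by laser scanning cytometry, normalized to DMSO (0%) and 57.5 uM 5-azacytidine (100%).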
Background: In qHTS, concentration-response curves come from the screen itself.

Assay [2] deals with Aldehyde dehydrogenase, mitochondrial (Homo sapiens) (UniProt P05091). Description: qHTS for Inhibitors of the Aldehyde Dehydrogenase Family (ALDH2) Primary screen (AID 2061308).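 Further: plate controls were vehicle for no effect and reference inhibitor for full effect; nearly all actives have a fitted effect of over 55% in size.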
In assay [3] the target is Retinaldehyde dehydrogenase 3 (Homo sapiens) (UniProt P47895). Put plainly: qHTS for Inhibitors of the Aldehyde Dehydrogenase Family (ALDH1A3) Primary screen (AID 2061315).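 Further: plate controls were DMSO vehicle for no effect and reference inhibitor for full effect.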
The nature of assay [4]: BET inhibitor-based combinations targeting novel dependencies in MECOM-rearranged (r) AML: OCI-AML3 cell line (AID 2202232). Further: nearly all actives have a fitted effect of over 35% in size. Further: potency means the concentration at half of the fitted maximal effect. As to conditions: Potency: OCI-AML3 viability. Put shortly: (§1)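 Viability of cells (500 per well) is scored by luminescent CellTiter-Glo at 48 hr post-dosing. Eleven-point titrations are normalized to DMSO and empty controls and reduced to AUC values.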

The nature of assay [5]: BET inhibitor-based combinations targeting novel dependencies in MECOM-rearranged (r) AML: HNT-34 cell line (AID 2202234). Further: nearly all actives have a fitted effect of over 35% in size. Further: potency means the concentration at half of the fitted maximal effect. Put shortly:
(§2)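 Using pin-tool transfer, drugs were added in 11 doses to cells (500/well), incubated 48 hr, and assessed with CellTiter-Glo. Z-AUC is a mean-centring transformation applied separately to each screened line.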

Assay [6] is described as follows: BET inhibitor-based combinations targeting novel dependencies in MECOM-rearranged (r) AML: UCSD-AML1 cell line (AID 2202235). Further: nearly all actives have a fitted effect of over 40% in size. Further: potency means the concentration at half of the fitted maximal effect. Put shortly:
as §2

A short description of assay [7]: BET inhibitor-based combinations targeting novel dependencies in MECOM-rearranged (r) AML: AML-191 cell line (AID 2202236; further: nearly all actives have a fitted effect of over 35% in size; further: potency means the concentration at half of the fitted maximal effect). Put shortly:
as §1

The nature of assay [8]: BET inhibitor-based combinations targeting novel dependencies in MECOM-rearranged (r) AML: AML-194 cell line (AID 2202237; further: nearly all actives have a fitted effect of over 40% in size; further: potency means the concentration at half of the fitted maximal effect). The gist of the method: as §1
The nature of assay [9]: BET inhibitor-based combinations targeting novel dependencies in MECOM-rearranged (r) AML: MV-4-11 cell line (AID 2202233). Further: nearly all actives have a fitted effect of over 45% in size. Further: potency means the concentration at half of the fitted maximal effect. The gist of the method:
as §2

Cellular tumor antigen p53 (Homo sapiens), sequence (P04637 whole entry, looked up): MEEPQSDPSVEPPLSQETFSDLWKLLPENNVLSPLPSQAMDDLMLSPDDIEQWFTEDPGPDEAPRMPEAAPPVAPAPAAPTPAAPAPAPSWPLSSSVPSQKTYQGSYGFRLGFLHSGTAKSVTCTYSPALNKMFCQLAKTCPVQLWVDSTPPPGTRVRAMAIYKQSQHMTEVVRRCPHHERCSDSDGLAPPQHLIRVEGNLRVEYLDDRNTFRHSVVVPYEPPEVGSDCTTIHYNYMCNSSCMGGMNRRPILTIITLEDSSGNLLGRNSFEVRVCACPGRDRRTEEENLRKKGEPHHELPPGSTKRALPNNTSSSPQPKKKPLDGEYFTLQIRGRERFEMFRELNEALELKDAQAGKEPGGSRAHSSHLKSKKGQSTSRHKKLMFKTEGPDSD

Turning to `C[C@@H](Oc1cc(-c2cnn(C3CCNCC3)c2)cnc1N)c1c(Cl)ccc(F)c1Cl`, the activation in [1] is -17.6%. Further, the Potency result in assay [2] and in assay [3] was “inactive” in each case. Besides, the Potency was 5.9 µM (active) in [4]; 1.18 µM (active) in assay [5]; 1.66 µM (active) in assay [6]; 1.18 µM (active) in [7]; 1.48 µM (active) in assay [8].

In the case of `O=C(O)c1ccc(O)c2ncc(N3CCOCC3)cc12`, the activation in [1] is 22.8%. Besides, the Potency entry in assay [2], in [3], in assay [4], in assay [6] and in [8] was “inactive” throughout.

On to `COc1cc2ncnc(-n3nc(-c4ccccn4)nc3N)c2cc1OC`, for which the activation in assay [1] was 13.4%. In addition, the Potency result in assay [2] and in assay [3] was “inactive” each time. In addition, the Potency in assay [9] was 1.48 µM (active); in [5] it was 2.35 µM (active); in assay [6] it was 4.68 µM (active); in [7], 4.17 µM (active); in [8], 6.61 µM (active).

For the molecule `O=C(NC[C@H](O)CN1CCc2ccccc2C1)c1ccnc(NC2CCC2)c1`, in [1], the activation was 4.33%. Further, the Potency result in [2], in assay [3], in [5], in assay [6] and in [7] was “inactive” each time. In assay [4], the Potency is 0.0042 µM (active).

Turning to `COc1nccc(-c2c(-c3ccc(F)cc3)ncn2C2CCNCC2)n1`, in assay [1], the activation was 2.68%. Moreover, the Potency result in assay [2], in [3] and in assay [4] was “inactive” each time. Moreover, the figures for the Potency in assay [9], in assay [6] and in [7] were 20.9 µM (active), 16.6 µM (active) and 20.9 µM (active), respectively.

Consider `Cc1cccc(Nc2nc(-c3ccncc3)cs2)c1`, for which the activation in assay [1] is 11.1% and -1.43%. The Potency entry in assay [2], in assay [3], in assay [4], in assay [6] and in [8] was “inactive” throughout.

Turning to `CCc1nc(C(N)=O)c(Nc2ccc(N3CCC(N4CCN(C)CC4)CC3)c(OC)c2)nc1NC1CCOCC1`, the activation in assay [1] was -44.7%. Besides, the Potency result in assay [2] and in assay [3] was “inactive” throughout. Moreover, the Potency in assay [4] was 5.9 µM (active); in assay [6] it was 2.63 µM (active); in [7] it was 2.63 µM (active); in [8], 3.32 µM (active).

In the case of `O=c1[nH]c([C@@H]2CCCN2)nc2c1oc1ccc(Cl)cc12`, the activation in [1] is -1%. The Potency result in [2] and in assay [3] was “inactive” each time. Further, the Potency in assay [9] was 13.2 µM (active).

Regarding `Cc1ncc(NC(=O)c2ccc(CN3CCN(C)CC3)c(C(F)(F)F)c2)cc1Nc1nccc(-c2cccnc2)n1`, the Potency in assay [1] is 23.9 µM (active); in assay [4] it was 14.8 µM (active); in assay [5], 0.0295 µM (active); in [7], 18.6 µM (active); in assay [8], 23.5 µM (active). Moreover, the Potency entry in assay [2] and in [3] was “inactive” in each case.

Turning to `Cc1nc(N)ncc1-c1nc(N2CCOCC2)c2sc(C(C)(C)O)cc2n1`, the activation in [1] was 9.3%. Moreover, the Potency entry in assay [2] and in assay [3] was “inactive” in each case. Moreover, the Potency in assay [4] was 0.105 µM (active); in assay [9], 4.17 µM (active); in [6], 1.32 µM (active).

Regarding `Cc1cnc(Nc2ccc(F)cc2Cl)nc1-c1c[nH]c(C(=O)N[C@H](CO)c2cccc(Cl)c2)c1`, in assay [1], the activation is 12% and 13.4%. In addition, the Potency result in assay [2] and in [3] was “inactive” in each case. Further, the Potency is 4.68 µM (active) in assay [4], 20.9 µM (active) in assay [9], 20.9 µM (active) in assay [6] and 18.6 µM (active) in assay [8].

Consider `Cc1cnc(CNC(=O)c2c(=O)c3ccc(N4CCCN(C)CC4)nc3n3c2sc2ccccc23)cn1`, for which the activation in assay [1] is 18.9% and -1.79%. Moreover, the values for the activity change, negative = inhibition in assay [2] and in assay [3] were 8.69% [at 11.2 µM] and 2.3% [at 11.2 µM], respectively. Also, in assay [9], the Potency was 1.08 µM (active).

With `Cc1nn(Cc2ccccc2Cl)c(C)c1CN(C)CC(O)COc1ccc(Cl)cc1` (stereo not given), the activation in [1] was 32.2%. Besides, the Potency result in [2], in [3] and in assay [6] was “inactive” throughout. For the same molecule, the values for the Potency in assay [9], in assay [5] and in assay [7] were 20.9 µM (active), 20.9 µM (active) and 23.5 µM (active), respectively.

With `Nc1cccc(S(=O)(=O)N2CCCN(S(=O)(=O)c3ccc4c(c3)OCCO4)CC2)c1`, the activation in [1] is 17.7%. Moreover, the Potency result in assay [2], in assay [3], in assay [4], in assay [9] and in [8] was “inactive” each time.

Regarding `CCN1CCC(n2cc(CNc3cc(Cl)c4ncc(C#N)c(Nc5ccc(F)c(Cl)c5)c4c3)nn2)CC1`, the Potency was 16.9 µM (active) in assay [1], 16.6 µM (active) in [4] and 20.9 µM (active) in assay [9]. The Potency result in assay [2], in [3] and in [6] was “inactive” each time.

On to `CC(=O)c1c(C)c2cnc(Nc3ccc(N4CCNCC4)cn3)nc2n(C2CCCC2)c1=O`, for which, in assay [1], the activation is 46.5% and -19.6%. The activity change, negative = inhibition was 10.9% [at 5.59 µM] in [2] and -7.36% [at 5.59 µM] in [3]. The Potency was 20.9 µM (active) in [4]; 6.61 µM (active) in [9]; 13.2 µM (active) in assay [6]; 16.6 µM (active) in [7]; 14.8 µM (active) in [8].

Take `O=C(O)c1ccc(Nc2ncc3c(n2)-c2ccc(Cl)cc2C(c2c(F)cccc2F)=NC3)cc1`: the activation in assay [1] was 139% and 6.25%. Further, the Potency result in assay [2] and in assay [3] was “inactive” throughout. Also, the Potency in assay [9] was 0.934 µM (active).

For the molecule `CC(C)(C)c1cc(NC(=O)Nc2ccc(-c3cn4c(n3)sc3cc(OCCN5CCOCC5)ccc34)cc2)no1`, in [1], the activation was 10.5% and 25%. Also, the Potency entry in assay [2], in assay [3] and in assay [6] was “inactive” each time. In addition, the Potency is 4.68 µM (active) in [4], 0.003 µM (active) in [9], 4.68 µM (active) in assay [7] and 14.8 µM (active) in assay [8].

For `CC[C@@](C)(Nc1ccnc(-c2c[nH]c3ncccc23)n1)C(=O)NCC(F)(F)F`, the activation in assay [1] is 18.8%. Also, the Potency entry in [2] and in assay [3] was “inactive” throughout. Moreover, the Potency was 14.8 µM (active) in assay [9], 14.8 µM (active) in [5] and 6.61 µM (active) in assay [6].

Turning to `O=C(Nc1ccc(OC(F)(F)F)cc1)c1sccc1NCc1ccnc2ccccc12`, in assay [1], the activation was 27.4%. The Potency result in [2] and in assay [3] was “inactive” each time. The Potency in assay [4] is 5.25 µM (active); in [5] it was 10.5 µM (active); in assay [6], 5.9 µM (active); in assay [7], 8.33 µM (active); in [8] it was 5.9 µM (active).
